Laboratory results published in PubChem BioAssay (NCI).
This is part of a sample that, as a whole, favours compounds with a hit. Of some 79,000 tested, about 15% had one in any assay. A number with no mark means an inactive call. Activity calls are given as the source filed them. Rule as the data show it: active = growth inhibition above about 70%; inactive = the rest. Where a SMILES comes first, the peptide text is derived from it. The star is where a group is joined. Trt = c1ccc(C(c2ccccc2)(c2ccccc2)*)cc1; Cbz = O=C(OCc1ccccc1)*

Columns and labels:
[1] = NCI Yeast Anticancer Drug Screen. Data for the rad50 strain (AID 155);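 also: 0% = growth of vehicle-only cultures of the same strain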; conditions: S. cerevisiae rad50 strain growth inhibition, stronger effect = higher value
Summary of the method: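 Readout: growth inhibition relative to vehicle-treated cultures. Compound exposure was carried out in a genetically defined yeast strain deficient in DNA damage repair.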

[2] = NCI Yeast Anticancer Drug Screen. Data for the mec2-1 strain (AID 157); conditions: S. cerevisiae mec2-1 strain, stronger effect = higher value
Summary of the method: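 Growth inhibition is read against vehicle-treated controls after compound exposure of the mec2-1 yeast strain, which is defective in DNA damage repair or cell cycle control.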

[3] = NCI Yeast Anticancer Drug Screen. Data for the sgs1 mgt1 strain (AID 161);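 also: 0% = growth of cultures given vehicle only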; conditions: S. cerevisiae sgs1 mgt1 strain, stronger effect = higher value
Summary of the method: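 Compounds are added to genetically altered yeast, and growth is compared with cultures given vehicle alone to give percent inhibition.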

[4] = NCI Yeast Anticancer Drug Screen. Data for the cln2 rad14 strain (AID 165);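 also: 0% = growth equal to vehicle treated cultures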; conditions: S. cerevisiae cln2 rad14 strain, stronger effect = higher value
Summary of the method: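 Growth inhibition, relative to vehicle-treated controls, is the read-out. The test organism is a yeast strain with defined genetic alterations, cln2 rad14.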

[5] = NCI Yeast Anticancer Drug Screen. Data for the bub3 strain (AID 167); conditions: S. cerevisiae bub3 mutant strain, stronger effect = higher value
Summary of the method: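 Readout: yeast growth inhibition, expressed relative to vehicle-only wells. The test organism is a mutant strain from a panel with lesions in DNA repair or checkpoint genes.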

[6] = NCI Yeast Anticancer Drug Screen. Data for the mlh1 rad18 strain (AID 175); conditions: S. cerevisiae mlh1 rad18 strain growth inhibition, stronger effect = higher value
Summary of the method: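 Cells of a genetically altered yeast strain, deficient in DNA damage repair, were treated with compound. Their growth was then compared with that of vehicle-treated cultures to give inhibition.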

[7] = at 5.0 µM (retest, dose inferred, filed as 0.5)
[8] = at 50.0 µM (retest, dose inferred, filed as 5.0)

Row | SMILES | growth inhibition [1, 7] | growth inhibition [1, 8] | growth inhibition ([1]; at 50.0 µM) | growth inhibition [2, 7] | growth inhibition [2, 8] | growth inhibition ([2]; at 50.0 µM) | growth inhibition [3, 7] | growth inhibition [3, 8] | growth inhibition ([3]; at 50.0 µM) | growth inhibition [4, 7] | growth inhibition [4, 8] | growth inhibition ([4]; at 50.0 µM) | growth inhibition [5, 7] | growth inhibition [5, 8] | growth inhibition ([5]; at 50.0 µM) | growth inhibition [6, 7] | growth inhibition [6, 8] | growth inhibition ([6]; at 50.0 µM)
1 | CCCCCOC(=O)C1C(=O)CC(c2ccccc2)C1c1ccccc1 (configuration not stated) | 1% | 79% (active) | 92.2% (active) | -1% | 63% | 16.6% | -4% | 67% | 56.1% | 0% | 76% (active) | 63.9% | -5% | 72% (active) | 45.5% | 0% | 85% (active) | 68.6%
2 | CC(C)(C)c1cc2c3c(c1)Oc1cc(C(C)(C)C)cc4c1C3(O)c1c(cc(C(C)(C)C)cc1O4)O2 | 19% | 99% (active) | 89.8% (active) | 22% | 100% (active) | 88.5% (active) | -5% | 99% (active) | 86.4% (active) | 14% | 98% (active) | 87.3% (active) | 12% | 98% (active) | 84.7% (active) | 14% | 100% (active) | 87.7% (active)
3 | COc1cc(/C=C/C2=C(C)C(=O)CC(c3cc(OC)c(OC)c(OC)c3)C2C)cc(OC)c1OC (configuration not stated) | 2% | -1% | -6.25% | -5% | 22% | -1.7% | 0% | 25% | 15.4% | -8% | -27% | 75.8% (active) | -2% | 7% | 2.1% | 0% | -102% | 42.6%
4 | CN(C)CCC(=O)N1C/C(=C\c2ccc(Cl)c(Cl)c2)C(=O)/C(=C/c2ccc(Cl)c(Cl)c2)C1 | 98% (active) | 97% (active) | 91.7% (active) | 99% (active) | 98% (active) | 89.8% (active) | 99% (active) | 97% (active) | 88.2% (active) | 98% (active) | 98% (active) | 90% (active) | 99% (active) | 98% (active) | 91.3% (active) | 99% (active) | 97% (active) | 88.9% (active)
5 | COc1ccc(C)c2nc3ccccc3nc12 | -119% | 86% (active) | 97% (active) | -42% | 24% | 74.5% (active) | -64% | 51% | 38.7% | -49% | 37% | 56.2% | -58% | 31% | 91.9% (active) | -110% | 67% | 87.7% (active)
6 | CC(=O)CC(=O)OCc1ccccc1 | 12% | 97% (active) | 94.5% (active) | 4% | 98% (active) | 97.2% (active) | 1% | 96% (active) | 98% (active) | 4% | 89% (active) | 87.2% (active) | 8% | 98% (active) | 96% (active) | 14% | 98% (active) | 97.7% (active)
7 | O=[N+]([O-])c1c(C=Nc2ccccc2)oc(-c2c(O)ccc3ccccc23)c1-c1c(O)ccc2ccccc12 | 1% | 2% | 98.7% (active) | -13% | -11% | 98.7% (active) | -7% | -4% | 98.8% (active) | -30% | -26% | 98.5% (active) | 3% | 3% | 98.8% (active) | -2% | -1% | 98.8% (active)
8 | Fc1cccc(C2SCc3nc4ccccc4n32)c1F (configuration not stated) | -4% | 2% | 63.3% | -5% | 23% | 54.8% | -3% | 28% | 76.2% (active) | -12% | -7% | 40.2% | -5% | 14% | 73.3% (active) | -8% | 7% | 92% (active)
9 | CCOC(=O)CCC(NC(=O)C(CSC(c1ccccc1)(c1ccccc1)c1ccccc1)NC(=O)OCc1ccccc1)C(=O)NC(CCC(=O)OCC)C(=O)NC(CCC(=O)OCC)C(=O)NC(CCC(=O)OCC)C(=O)NC(CSC(c1ccccc1)(c1ccccc1)c1ccccc1)C(=O)OC (configuration not stated) (Cbz-C(Trt)E(OEt)E(OEt)E(OEt)E(OEt)C(Trt)-OMe; configuration not given here) | 1% | 67% | 74.2% (active) | -7% | 63% | 75.8% (active) | -1% | 61% | 68% | 7% | 70% (active) | 82.3% (active) | -4% | 58% | 72.2% (active) | 2% | 73% (active) | 75.6% (active)
